Experiments:
Test in all cases: DAPPL (digital affinity profiling via proximity ligation, sequencing); 10 mM Tris-HCl pH 7.5, 50 mM NaCl, 1 mM DTT, 4% glycerol, room temperature, 30 min; GST-TFs on glutathione beads, 16-mer random dsDNA library, 0.1% formaldehyde crosslink after washing; high values mean tight binding
FLI1 = molecular target: T1, FLI1 (Homo sapiens, UniProt Q01543 1-452); details: protein: recombinant; tags: N-terminal GST; dsDNA, one strand shown
T1 sequence: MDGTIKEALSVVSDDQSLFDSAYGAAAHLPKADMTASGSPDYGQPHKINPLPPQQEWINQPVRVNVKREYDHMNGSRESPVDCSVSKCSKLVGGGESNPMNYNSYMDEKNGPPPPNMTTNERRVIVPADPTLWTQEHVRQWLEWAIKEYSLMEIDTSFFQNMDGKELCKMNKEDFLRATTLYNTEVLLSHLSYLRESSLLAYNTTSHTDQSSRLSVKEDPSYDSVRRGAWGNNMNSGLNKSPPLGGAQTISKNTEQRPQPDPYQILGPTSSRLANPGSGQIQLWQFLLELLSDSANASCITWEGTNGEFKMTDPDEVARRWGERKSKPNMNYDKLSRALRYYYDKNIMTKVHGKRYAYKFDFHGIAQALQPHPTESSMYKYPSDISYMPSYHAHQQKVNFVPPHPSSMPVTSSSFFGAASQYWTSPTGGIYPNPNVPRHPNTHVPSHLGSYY
Method in brief: (§1)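 In yeast, human transcription factors were expressed with a GST fusion, then pulled down on glutathione beads and given DNA barcodes. Pooled with a tag-only sample, they were exposed to 200 nmole of a 16-mer random double-stranded DNA library (Tris/NaCl/DTT/glycerol buffer, room temperature, 30 min), washed, crosslinked with 0.1% formaldehyde, proximity-ligated using BsaI/T4 ligase for 1 h at 37 °C, PCR-amplified and read on an Illumina NextSeq500. Each hexamer's frequency of reads for a factor, divided by the matching frequency for the tag-only sample, gives the binding signal.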

ELK1 = molecular target: T2, ELK1 (Homo sapiens, UniProt P19419 1-428); details: protein: recombinant; tags: N-terminal GST; dsDNA, one strand shown
T2 sequence: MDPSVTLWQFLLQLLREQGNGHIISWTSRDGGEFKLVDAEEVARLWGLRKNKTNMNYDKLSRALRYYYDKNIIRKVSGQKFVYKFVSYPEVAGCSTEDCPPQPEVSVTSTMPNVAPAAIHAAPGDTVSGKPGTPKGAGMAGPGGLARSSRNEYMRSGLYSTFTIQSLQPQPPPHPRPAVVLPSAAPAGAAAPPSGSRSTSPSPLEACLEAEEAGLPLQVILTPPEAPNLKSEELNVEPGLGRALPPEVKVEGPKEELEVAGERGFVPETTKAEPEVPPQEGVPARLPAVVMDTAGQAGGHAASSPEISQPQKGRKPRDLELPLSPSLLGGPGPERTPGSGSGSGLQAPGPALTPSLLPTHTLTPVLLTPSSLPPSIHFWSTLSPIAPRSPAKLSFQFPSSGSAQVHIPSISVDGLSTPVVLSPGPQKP
Method in brief: as §1

GABPA = molecular target: T3, GABPA (Homo sapiens, UniProt Q06546 1-454); details: protein: recombinant; tags: N-terminal GST; dsDNA, one strand shown
T3 sequence: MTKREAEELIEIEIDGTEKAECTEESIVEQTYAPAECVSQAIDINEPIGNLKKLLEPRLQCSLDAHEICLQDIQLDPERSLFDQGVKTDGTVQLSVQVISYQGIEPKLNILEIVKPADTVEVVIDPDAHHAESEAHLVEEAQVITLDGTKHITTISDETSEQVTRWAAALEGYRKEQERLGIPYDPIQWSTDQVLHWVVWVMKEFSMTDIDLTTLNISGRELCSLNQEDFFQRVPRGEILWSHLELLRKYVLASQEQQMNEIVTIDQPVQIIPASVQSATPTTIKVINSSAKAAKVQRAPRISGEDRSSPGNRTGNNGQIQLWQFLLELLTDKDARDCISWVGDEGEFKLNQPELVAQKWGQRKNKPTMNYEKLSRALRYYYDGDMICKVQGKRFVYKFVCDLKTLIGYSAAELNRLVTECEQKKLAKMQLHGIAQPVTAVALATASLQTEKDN
Method in brief: as §1

ERG = molecular target: T4, ERG (Homo sapiens, UniProt P11308 1-479); details: protein: recombinant; tags: N-terminal GST; dsDNA, one strand shown
T4 sequence: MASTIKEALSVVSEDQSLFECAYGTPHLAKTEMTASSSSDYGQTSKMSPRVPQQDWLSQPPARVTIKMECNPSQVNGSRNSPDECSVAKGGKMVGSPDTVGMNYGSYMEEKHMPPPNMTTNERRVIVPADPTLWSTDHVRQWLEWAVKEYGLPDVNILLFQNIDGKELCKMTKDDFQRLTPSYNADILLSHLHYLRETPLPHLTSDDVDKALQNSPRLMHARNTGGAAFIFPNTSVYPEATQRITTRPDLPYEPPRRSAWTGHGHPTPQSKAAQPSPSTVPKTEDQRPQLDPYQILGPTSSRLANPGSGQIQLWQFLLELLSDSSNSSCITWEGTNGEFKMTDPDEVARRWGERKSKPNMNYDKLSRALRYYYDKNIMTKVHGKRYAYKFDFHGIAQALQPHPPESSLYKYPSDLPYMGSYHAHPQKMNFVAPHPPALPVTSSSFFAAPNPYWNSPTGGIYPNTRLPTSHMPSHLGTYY
Method in brief: as §1

ELF1 = ELF1 (Homo sapiens, UniProt P32519 1-619); details: protein: recombinant; tags: N-terminal GST; dsDNA, one strand shown
Method in brief: as §1

EHF = molecular target: T5, EHF (Homo sapiens, UniProt Q9NZC4 1-300); details: protein: recombinant; tags: N-terminal GST; dsDNA, one strand shown
T5 sequence: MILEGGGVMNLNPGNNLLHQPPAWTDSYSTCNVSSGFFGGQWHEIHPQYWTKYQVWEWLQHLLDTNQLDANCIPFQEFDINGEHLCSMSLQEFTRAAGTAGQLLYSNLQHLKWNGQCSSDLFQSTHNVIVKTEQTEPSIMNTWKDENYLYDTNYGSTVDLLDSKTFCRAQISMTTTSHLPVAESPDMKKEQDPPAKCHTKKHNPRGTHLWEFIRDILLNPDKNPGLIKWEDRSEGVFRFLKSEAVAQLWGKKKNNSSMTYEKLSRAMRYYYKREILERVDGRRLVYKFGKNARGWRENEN
Method in brief: as §1

SPI1 = SPI1 (Homo sapiens, UniProt P17947 1-270); details: protein: recombinant; tags: N-terminal GST; dsDNA, one strand shown
Method in brief: as §1

SPIB = SPIB (Homo sapiens, UniProt Q01892 1-262); details: protein: recombinant; tags: N-terminal GST; dsDNA, one strand shown
Method in brief: as §1

ELK3 = molecular target: T6, ELK3 (Homo sapiens, UniProt P41970 1-407); details: protein: recombinant; tags: N-terminal GST; dsDNA, one strand shown
T6 sequence: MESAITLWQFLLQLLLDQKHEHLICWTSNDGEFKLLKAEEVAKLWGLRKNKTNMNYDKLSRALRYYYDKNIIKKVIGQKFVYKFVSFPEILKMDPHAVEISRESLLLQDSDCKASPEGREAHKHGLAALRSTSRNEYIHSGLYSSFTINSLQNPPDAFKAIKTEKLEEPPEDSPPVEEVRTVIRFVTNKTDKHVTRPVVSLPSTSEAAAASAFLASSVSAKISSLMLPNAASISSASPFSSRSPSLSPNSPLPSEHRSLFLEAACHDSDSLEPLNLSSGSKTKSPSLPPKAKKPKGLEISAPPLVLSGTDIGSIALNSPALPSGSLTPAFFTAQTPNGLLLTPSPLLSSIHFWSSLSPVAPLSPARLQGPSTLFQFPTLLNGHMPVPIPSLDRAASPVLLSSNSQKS
Method in brief: as §1

FEV = molecular target: T7, FEV (Homo sapiens, UniProt Q99581 1-238); details: protein: recombinant; tags: N-terminal GST; dsDNA, one strand shown
T7 sequence: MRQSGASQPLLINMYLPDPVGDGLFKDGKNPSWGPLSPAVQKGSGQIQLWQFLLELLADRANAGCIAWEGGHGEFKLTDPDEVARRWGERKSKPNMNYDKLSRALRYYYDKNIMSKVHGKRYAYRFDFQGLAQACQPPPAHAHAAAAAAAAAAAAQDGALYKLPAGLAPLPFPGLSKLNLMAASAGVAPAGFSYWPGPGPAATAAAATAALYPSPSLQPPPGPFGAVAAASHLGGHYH
Method in brief: as §1

ETV5 = ETV5 (Homo sapiens, UniProt P41161 1-510); details: protein: recombinant; tags: N-terminal GST; dsDNA, one strand shown
Method in brief: as §1

HSF1 = HSF1 (Homo sapiens, UniProt Q00613 1-529); details: protein: recombinant; tags: N-terminal GST; chain copies: 3; dsDNA, one strand shown
Method in brief: as §1

SPIC = molecular target: T8, SPIC (Homo sapiens, UniProt Q8N5J4 1-248); details: protein: recombinant; tags: N-terminal GST; dsDNA, one strand shown
T8 sequence: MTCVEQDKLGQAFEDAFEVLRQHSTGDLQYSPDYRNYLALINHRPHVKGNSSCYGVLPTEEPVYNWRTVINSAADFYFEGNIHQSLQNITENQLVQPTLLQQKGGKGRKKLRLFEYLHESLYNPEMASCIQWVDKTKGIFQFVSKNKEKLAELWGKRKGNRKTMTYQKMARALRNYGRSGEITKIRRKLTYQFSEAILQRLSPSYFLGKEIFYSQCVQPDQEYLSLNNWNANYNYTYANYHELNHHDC
Method in brief: as §1

ELF4 = ELF4 (Homo sapiens, UniProt Q99607 1-663); details: protein: recombinant; tags: N-terminal GST; dsDNA, one strand shown
Method in brief: as §1

ELK4 = molecular target: T9, ELK4 (Homo sapiens, UniProt P28324-2 1-405); details: protein: recombinant; tags: N-terminal GST; dsDNA, one strand shown
T9 sequence: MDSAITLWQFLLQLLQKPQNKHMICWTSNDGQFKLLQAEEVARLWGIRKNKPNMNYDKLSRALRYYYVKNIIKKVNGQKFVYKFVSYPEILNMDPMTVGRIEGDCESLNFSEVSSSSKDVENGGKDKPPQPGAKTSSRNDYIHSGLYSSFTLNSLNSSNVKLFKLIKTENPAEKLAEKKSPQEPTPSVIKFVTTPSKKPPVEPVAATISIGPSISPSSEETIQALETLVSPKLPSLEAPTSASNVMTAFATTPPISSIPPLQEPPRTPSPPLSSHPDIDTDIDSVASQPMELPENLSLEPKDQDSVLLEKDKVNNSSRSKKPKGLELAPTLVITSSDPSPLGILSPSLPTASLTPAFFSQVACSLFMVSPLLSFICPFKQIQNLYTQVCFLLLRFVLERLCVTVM
Method in brief: as §1

ETV2 = molecular target: T10, ETV2 (Homo sapiens, UniProt O00321 1-342); details: protein: recombinant; tags: N-terminal GST; dsDNA, one strand shown
T10 sequence: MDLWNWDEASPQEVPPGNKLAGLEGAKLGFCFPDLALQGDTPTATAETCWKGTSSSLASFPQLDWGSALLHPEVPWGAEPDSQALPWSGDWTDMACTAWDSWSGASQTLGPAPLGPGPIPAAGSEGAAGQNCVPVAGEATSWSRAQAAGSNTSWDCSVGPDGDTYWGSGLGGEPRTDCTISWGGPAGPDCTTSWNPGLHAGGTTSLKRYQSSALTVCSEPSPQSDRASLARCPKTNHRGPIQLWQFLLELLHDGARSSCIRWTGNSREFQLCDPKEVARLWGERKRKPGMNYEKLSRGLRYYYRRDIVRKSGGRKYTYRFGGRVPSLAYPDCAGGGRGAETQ
Method in brief: as §1

ELF3 = molecular target: T11, ELF3 (Homo sapiens, UniProt P78545 1-371); details: protein: recombinant; tags: N-terminal GST; dsDNA, one strand shown
T11 sequence: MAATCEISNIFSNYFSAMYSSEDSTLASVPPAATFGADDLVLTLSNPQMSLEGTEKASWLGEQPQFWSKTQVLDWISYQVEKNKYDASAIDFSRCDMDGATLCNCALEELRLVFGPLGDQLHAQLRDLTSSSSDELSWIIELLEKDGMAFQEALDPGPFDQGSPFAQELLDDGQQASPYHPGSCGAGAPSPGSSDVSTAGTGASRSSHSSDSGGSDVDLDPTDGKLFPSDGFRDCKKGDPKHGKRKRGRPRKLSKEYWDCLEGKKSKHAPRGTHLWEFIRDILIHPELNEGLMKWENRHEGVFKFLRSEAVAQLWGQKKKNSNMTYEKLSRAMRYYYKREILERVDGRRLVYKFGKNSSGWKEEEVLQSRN
Method in brief: as §1

CRX = CRX (Homo sapiens, UniProt O43186 1-299); details: protein: recombinant; tags: N-terminal GST; dsDNA, one strand shown
Method in brief: as §1

ETV1 = ETV1 (Homo sapiens, UniProt P50549 1-477); details: protein: recombinant; tags: N-terminal GST; dsDNA, one strand shown
Method in brief: as §1

Chain of ELF1 (P32519 whole entry): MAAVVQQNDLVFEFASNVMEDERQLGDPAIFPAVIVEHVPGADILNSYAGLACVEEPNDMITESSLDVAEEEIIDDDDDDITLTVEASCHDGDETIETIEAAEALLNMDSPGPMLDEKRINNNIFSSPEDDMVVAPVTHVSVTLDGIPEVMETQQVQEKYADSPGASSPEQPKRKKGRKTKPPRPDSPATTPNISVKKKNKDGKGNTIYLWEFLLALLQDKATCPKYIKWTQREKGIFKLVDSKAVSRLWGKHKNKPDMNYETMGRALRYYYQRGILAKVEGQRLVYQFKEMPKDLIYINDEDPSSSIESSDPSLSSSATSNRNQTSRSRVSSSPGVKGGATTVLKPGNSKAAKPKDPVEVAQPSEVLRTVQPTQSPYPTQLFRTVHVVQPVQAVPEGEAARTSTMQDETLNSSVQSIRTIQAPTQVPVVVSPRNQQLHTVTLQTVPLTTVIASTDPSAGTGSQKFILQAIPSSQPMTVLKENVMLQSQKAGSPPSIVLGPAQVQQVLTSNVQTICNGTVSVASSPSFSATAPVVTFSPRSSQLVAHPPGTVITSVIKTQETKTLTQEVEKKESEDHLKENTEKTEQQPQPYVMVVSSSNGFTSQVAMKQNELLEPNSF
Chain of CRX (O43186 whole entry): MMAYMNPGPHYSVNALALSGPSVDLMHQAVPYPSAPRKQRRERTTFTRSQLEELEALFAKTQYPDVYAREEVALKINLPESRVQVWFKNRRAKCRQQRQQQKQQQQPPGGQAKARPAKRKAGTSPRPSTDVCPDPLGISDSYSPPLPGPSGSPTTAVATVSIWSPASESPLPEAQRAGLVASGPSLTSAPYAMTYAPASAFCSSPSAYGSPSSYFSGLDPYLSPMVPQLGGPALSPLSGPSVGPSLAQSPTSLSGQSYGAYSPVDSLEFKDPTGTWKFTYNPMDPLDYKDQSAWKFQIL
Chain of SPIB (Q01892 whole entry): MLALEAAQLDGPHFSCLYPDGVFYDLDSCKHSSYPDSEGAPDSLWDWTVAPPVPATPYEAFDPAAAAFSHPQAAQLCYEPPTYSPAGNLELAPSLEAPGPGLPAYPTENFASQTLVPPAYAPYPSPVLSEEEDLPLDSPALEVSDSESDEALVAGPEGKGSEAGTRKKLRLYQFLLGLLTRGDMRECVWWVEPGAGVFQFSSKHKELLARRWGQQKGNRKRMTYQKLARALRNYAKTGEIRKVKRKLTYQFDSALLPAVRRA
Chain of ETV1 (P50549 whole entry): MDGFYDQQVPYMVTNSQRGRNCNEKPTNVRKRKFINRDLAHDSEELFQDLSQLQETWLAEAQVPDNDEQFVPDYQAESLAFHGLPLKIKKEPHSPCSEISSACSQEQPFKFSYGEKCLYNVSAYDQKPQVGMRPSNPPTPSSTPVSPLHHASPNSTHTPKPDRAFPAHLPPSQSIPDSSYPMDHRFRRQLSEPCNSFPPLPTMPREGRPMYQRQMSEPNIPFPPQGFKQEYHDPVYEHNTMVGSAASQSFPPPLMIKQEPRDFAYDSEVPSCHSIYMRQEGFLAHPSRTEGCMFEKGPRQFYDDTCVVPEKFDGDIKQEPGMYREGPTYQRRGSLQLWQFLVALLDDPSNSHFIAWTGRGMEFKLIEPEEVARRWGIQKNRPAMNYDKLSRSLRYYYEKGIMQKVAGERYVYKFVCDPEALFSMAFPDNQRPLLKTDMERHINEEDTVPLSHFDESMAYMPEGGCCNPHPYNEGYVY
Chain of ELF4 (Q99607 whole entry): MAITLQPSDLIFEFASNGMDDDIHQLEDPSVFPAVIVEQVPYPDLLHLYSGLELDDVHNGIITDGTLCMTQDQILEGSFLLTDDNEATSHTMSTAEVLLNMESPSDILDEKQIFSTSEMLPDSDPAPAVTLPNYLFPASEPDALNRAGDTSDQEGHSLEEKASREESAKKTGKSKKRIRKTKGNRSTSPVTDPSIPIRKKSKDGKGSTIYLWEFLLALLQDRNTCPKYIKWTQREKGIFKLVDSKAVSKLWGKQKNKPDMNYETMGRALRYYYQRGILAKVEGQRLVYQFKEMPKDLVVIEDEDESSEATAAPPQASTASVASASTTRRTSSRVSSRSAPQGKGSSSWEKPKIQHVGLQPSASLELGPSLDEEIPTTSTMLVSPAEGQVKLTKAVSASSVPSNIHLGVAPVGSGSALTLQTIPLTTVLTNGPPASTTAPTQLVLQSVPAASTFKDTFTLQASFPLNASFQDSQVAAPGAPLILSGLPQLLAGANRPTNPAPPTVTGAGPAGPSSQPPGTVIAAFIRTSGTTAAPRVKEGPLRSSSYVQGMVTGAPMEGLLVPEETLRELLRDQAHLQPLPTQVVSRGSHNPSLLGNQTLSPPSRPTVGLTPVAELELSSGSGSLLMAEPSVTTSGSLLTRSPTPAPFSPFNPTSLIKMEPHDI
Chain of HSF1 (Q00613 whole entry): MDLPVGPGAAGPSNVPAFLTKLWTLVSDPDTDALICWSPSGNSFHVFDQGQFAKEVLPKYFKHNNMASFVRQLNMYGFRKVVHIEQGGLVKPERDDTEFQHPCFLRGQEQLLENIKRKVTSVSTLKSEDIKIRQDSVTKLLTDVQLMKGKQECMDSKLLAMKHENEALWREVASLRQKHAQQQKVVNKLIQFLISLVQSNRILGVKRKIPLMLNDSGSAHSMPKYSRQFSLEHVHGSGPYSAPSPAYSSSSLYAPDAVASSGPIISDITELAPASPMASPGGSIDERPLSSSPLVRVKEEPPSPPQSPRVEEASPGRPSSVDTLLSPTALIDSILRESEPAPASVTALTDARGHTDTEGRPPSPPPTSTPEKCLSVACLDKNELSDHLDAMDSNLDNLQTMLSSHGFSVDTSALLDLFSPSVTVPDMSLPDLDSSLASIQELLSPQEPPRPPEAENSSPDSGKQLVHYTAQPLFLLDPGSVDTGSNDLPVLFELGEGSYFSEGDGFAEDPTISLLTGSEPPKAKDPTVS
Chain of ETV5 (P41161 whole entry): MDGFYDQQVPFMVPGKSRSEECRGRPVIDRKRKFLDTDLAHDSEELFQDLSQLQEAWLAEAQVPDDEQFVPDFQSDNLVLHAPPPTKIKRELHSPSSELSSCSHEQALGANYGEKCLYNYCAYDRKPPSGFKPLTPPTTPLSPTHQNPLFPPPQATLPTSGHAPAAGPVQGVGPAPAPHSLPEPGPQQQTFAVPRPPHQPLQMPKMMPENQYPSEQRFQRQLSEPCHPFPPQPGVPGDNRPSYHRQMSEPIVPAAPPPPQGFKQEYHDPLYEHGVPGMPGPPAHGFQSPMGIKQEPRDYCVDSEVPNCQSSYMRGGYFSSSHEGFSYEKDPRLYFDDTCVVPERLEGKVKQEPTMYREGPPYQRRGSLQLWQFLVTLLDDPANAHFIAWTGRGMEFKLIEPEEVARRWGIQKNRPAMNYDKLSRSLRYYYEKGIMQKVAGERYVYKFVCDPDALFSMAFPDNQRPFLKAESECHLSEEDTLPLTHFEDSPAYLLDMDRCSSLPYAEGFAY

In the case of TCCGGT, the binding signal (FLI1) is reported as 3.61 fold enrichment (6-mer frequency, TF over GST control), the binding signal (ELK1) is reported as 3.83 fold enrichment (6-mer frequency, TF over GST control) and the binding signal (GABPA) is reported as 3.5 fold enrichment (6-mer frequency, TF over GST control). For the same sequence, the binding signal (ERG) was 4.63 fold enrichment (6-mer frequency, TF over GST control), the binding signal (ELF1) was 3.46 fold enrichment (6-mer frequency, TF over GST control) and the binding signal (EHF) was 3.67 fold enrichment (6-mer frequency, TF over GST control). For the same sequence, the binding signal (SPI1) was 3.58 fold enrichment (6-mer frequency, TF over GST control), the binding signal (SPIB) was 3.58 fold enrichment (6-mer frequency, TF over GST control) and the binding signal (ELK3) was 4.4 fold enrichment (6-mer frequency, TF over GST control). The binding signal (FEV) was 6.6 fold enrichment (6-mer frequency, TF over GST control), the binding signal (ETV5) was 3.98 fold enrichment (6-mer frequency, TF over GST control) and the binding signal (HSF1) was 1.09 fold enrichment (6-mer frequency, TF over GST control). The binding signal (SPIC) was 3.59 fold enrichment (6-mer frequency, TF over GST control), the binding signal (ELF4) was 3.32 fold enrichment (6-mer frequency, TF over GST control) and the binding signal (ELK4) was 3.14 fold enrichment (6-mer frequency, TF over GST control). The binding signal (ETV2) was 3.65 fold enrichment (6-mer frequency, TF over GST control), the binding signal (ELF3) was 3.41 fold enrichment (6-mer frequency, TF over GST control) and the binding signal (CRX) was 1.04 fold enrichment (6-mer frequency, TF over GST control). For the same sequence, the binding signal (ETV1) was 3.87 fold enrichment (6-mer frequency, TF over GST control).

Source: paper PMC7862700, “An all-to-all approach to the identification of sequence-specific readers for epigenetic DNA modifications on cytosine”
